# In article PMC7862700, “An all-to-all approach to the identification of sequence-specific readers for epigenetic DNA modifications on cytosine”:
# Assays:
# Assay in all cases: DAPPL (digital affinity profiling via proximity ligation, sequencing); 10 mM Tris-HCl pH 7.5, 50 mM NaCl, 1 mM DTT, 4% glycerol, room temperature, 30 min; GST-TFs on glutathione beads, 16-mer random dsDNA library, 0.1% formaldehyde crosslink after washing; high values mean tight binding
# FEV = target: T1, FEV (Homo sapiens, UniProt Q99581 1-238); details: protein: recombinant; tags: N-terminal GST; dsDNA, one strand shown
# T1 sequence: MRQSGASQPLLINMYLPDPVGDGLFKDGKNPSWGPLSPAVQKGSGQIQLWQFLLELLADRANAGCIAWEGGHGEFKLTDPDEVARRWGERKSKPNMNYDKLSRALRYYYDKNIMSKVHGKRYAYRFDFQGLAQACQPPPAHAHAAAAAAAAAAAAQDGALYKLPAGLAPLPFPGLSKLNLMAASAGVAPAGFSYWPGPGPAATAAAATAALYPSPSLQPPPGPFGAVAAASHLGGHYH
# How it was run: (§1)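 GST fusions of human transcription factors were expressed in yeast and captured with glutathione beads. Once given DNA barcodes and pooled alongside a tag-only sample, they were incubated for 30 min at room temperature with 200 nmole of a random double-stranded 16-mer DNA library in Tris/NaCl/DTT/glycerol buffer, then washed, crosslinked (0.1% formaldehyde), proximity-ligated, PCR-amplified and sequenced on an Illumina NextSeq500. The binding signal of each hexamer is its read frequency for a factor divided by its frequency for the tag-only sample.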
# ETV5 = ETV5 (Homo sapiens, UniProt P41161 1-510); details: protein: recombinant; tags: N-terminal GST; dsDNA, one strand shown
# How it was run: as §1
# HSF1 = HSF1 (Homo sapiens, UniProt Q00613 1-529); details: protein: recombinant; tags: N-terminal GST; chain copies: 3; dsDNA, one strand shown
# How it was run: as §1
# SPIC = target: T2, SPIC (Homo sapiens, UniProt Q8N5J4 1-248); details: protein: recombinant; tags: N-terminal GST; dsDNA, one strand shown
# T2 sequence: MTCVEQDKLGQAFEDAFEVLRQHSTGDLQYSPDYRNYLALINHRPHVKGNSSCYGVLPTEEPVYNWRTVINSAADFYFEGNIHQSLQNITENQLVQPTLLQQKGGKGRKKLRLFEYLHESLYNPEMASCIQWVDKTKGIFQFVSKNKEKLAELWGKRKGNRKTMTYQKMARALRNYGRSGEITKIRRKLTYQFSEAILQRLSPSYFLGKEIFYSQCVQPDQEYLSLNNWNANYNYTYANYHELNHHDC
# How it was run: as §1
# ELF4 = ELF4 (Homo sapiens, UniProt Q99607 1-663); details: protein: recombinant; tags: N-terminal GST; dsDNA, one strand shown
# How it was run: as §1
# ELK4 = target: T3, ELK4 (Homo sapiens, UniProt P28324-2 1-405); details: protein: recombinant; tags: N-terminal GST; dsDNA, one strand shown
# T3 sequence: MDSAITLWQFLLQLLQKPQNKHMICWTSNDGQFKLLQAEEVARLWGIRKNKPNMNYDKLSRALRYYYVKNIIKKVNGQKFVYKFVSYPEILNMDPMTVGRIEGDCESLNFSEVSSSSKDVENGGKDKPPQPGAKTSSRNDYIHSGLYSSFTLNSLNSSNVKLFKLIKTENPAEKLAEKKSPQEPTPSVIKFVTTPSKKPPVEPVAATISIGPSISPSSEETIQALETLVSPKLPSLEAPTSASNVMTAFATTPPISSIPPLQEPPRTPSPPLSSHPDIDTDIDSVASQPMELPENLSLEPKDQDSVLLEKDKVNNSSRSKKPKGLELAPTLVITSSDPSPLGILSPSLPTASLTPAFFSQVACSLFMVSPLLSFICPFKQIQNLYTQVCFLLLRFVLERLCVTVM
# How it was run: as §1
# ETV2 = target: T4, ETV2 (Homo sapiens, UniProt O00321 1-342); details: protein: recombinant; tags: N-terminal GST; dsDNA, one strand shown
# T4 sequence: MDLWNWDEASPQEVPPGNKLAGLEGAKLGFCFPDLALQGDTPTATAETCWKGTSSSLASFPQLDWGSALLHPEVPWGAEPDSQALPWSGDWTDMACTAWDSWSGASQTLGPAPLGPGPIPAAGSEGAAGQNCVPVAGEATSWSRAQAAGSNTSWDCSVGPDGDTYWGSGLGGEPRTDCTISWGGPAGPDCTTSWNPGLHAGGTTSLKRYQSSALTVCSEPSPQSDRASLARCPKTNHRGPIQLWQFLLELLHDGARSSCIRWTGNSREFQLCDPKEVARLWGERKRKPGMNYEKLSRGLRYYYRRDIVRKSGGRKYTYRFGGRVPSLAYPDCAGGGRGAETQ
# How it was run: as §1
# ELF3 = target: T5, ELF3 (Homo sapiens, UniProt P78545 1-371); details: protein: recombinant; tags: N-terminal GST; dsDNA, one strand shown
# T5 sequence: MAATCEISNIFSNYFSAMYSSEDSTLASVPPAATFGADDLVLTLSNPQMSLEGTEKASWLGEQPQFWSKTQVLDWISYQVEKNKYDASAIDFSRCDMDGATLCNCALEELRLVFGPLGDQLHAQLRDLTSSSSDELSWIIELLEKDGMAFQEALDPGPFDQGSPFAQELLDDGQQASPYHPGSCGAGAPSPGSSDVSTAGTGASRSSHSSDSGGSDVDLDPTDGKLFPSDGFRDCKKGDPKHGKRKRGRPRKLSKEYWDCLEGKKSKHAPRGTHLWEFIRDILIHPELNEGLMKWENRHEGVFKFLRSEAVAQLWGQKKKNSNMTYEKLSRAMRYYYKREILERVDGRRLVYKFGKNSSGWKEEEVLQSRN
# How it was run: as §1
# CRX = CRX (Homo sapiens, UniProt O43186 1-299); details: protein: recombinant; tags: N-terminal GST; dsDNA, one strand shown
# How it was run: as §1
# HSF1, sequence (Q00613 whole entry): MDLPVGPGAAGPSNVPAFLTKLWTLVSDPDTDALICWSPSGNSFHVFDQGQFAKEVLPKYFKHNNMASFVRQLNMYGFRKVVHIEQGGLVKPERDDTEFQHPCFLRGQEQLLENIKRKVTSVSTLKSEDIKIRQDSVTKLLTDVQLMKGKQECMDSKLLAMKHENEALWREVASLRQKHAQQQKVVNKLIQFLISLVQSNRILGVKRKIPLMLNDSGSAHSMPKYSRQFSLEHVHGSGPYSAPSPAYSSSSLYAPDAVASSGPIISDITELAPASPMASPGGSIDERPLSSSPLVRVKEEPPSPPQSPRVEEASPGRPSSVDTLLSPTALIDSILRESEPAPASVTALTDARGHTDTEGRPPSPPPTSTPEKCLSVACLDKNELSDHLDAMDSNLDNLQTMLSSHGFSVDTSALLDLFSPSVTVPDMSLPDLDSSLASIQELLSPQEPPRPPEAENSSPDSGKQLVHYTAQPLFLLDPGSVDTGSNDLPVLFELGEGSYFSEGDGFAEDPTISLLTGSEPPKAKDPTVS
# ETV5, sequence (P41161 whole entry): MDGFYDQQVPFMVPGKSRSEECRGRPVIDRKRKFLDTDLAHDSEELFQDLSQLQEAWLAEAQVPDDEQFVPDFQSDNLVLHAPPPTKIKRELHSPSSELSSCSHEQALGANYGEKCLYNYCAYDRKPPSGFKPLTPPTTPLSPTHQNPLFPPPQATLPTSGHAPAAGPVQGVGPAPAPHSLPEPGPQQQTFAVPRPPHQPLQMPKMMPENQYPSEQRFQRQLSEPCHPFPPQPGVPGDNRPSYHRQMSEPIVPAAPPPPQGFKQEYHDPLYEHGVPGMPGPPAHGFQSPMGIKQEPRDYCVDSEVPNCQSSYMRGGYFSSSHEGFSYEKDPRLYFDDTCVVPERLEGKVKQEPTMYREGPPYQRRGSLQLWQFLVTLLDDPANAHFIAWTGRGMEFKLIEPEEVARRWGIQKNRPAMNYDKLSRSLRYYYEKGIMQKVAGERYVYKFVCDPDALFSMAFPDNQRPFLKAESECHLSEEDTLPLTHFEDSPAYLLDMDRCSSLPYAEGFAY
# ELF4, sequence (Q99607 whole entry): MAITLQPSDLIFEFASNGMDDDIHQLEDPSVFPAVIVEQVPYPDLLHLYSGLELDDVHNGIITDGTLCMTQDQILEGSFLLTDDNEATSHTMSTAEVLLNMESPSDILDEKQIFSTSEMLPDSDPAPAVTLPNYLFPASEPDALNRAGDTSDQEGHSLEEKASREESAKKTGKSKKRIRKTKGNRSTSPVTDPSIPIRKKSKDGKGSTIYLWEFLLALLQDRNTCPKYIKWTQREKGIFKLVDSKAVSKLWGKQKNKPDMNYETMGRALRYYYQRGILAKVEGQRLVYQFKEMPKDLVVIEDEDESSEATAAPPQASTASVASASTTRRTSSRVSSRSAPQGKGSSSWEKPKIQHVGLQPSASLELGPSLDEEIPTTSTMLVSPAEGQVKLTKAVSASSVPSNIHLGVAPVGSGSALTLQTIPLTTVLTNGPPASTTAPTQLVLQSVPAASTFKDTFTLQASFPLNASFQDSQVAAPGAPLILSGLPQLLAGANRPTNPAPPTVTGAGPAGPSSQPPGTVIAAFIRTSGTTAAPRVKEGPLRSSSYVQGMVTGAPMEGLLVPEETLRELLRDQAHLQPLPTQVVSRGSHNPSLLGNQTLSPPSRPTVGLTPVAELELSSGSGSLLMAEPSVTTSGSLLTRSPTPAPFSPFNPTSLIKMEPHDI
# CRX, sequence (O43186 whole entry): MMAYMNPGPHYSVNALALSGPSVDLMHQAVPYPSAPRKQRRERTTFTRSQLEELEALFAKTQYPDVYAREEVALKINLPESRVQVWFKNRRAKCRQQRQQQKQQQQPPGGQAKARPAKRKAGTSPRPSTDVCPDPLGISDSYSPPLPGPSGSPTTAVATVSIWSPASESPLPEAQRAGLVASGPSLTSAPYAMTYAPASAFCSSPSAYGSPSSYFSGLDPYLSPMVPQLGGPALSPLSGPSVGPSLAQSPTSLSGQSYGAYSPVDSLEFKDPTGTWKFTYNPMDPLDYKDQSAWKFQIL
sequence,measurement,setting,value
TTAAGC,binding signal,FEV,"1.18 fold enrichment (6-mer frequency, TF over GST control)"
same,binding signal,ETV5,"1.12 fold enrichment (6-mer frequency, TF over GST control)"
same,binding signal,HSF1,"2.25 fold enrichment (6-mer frequency, TF over GST control)"
same,binding signal,SPIC,"1.19 fold enrichment (6-mer frequency, TF over GST control)"
same,binding signal,ELF4,"1.22 fold enrichment (6-mer frequency, TF over GST control)"
same,binding signal,ELK4,"1.15 fold enrichment (6-mer frequency, TF over GST control)"
same,binding signal,ETV2,"1.03 fold enrichment (6-mer frequency, TF over GST control)"
same,binding signal,ELF3,"1.1 fold enrichment (6-mer frequency, TF over GST control)"
same,binding signal,CRX,"3.77 fold enrichment (6-mer frequency, TF over GST control)"
